Assay outcomes: PubChem, National Center for Advancing Translational Sciences (NCATS)
TGFb SMAD3 inh – qHTS for Inhibitors of TGF-b | hit rate 1.2% among 410,000 | Potency, µM (doses to about 46.1 µM), inactives show top-dose activity, negative = inhibition, most hits filed as inhibitors | HepG2 CAGA-GFP TGF-b/SMAD3 reporter, GFP fluorescence, 18 h; TGF-beta stimulated, 500 pg/mL final | AID 588855, 2011; also: % is scaled to controls: 0 for no effect and ±100 for the full control effect; nearly all actives have a fitted effect of over 65% in size
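Smad-responsive CAGA-GFP expression was quantified in HEPG2 cells exposed to compounds and 500 pg/mL final TGF-beta for 18 h at 37 degrees C; unstimulated wells defined full inhibition.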
HT1080 IDH1KD tx – qHTS for induction of synthetic lethality in tumor cells producing 2HG: qHTS for the HT-1080-IDH1KD cell line; HT-1080 IDH1 knockdown viability, ATP luminescence, 48 h; Potency, µM (highest dose often 46.1 µM), inactives show at the highest dose activity, negative = toxicity, most hits filed as cytotoxic; hit rate 2% among 360,000;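 also: 0% = DMSO wells and -100% = cell-free medium wells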
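HT-1080-IDH1KD cells (IDH1 knocked down), 750/well in RPMI with 5% FBS, treated with compound 48 h at 37 degrees C. Viability by CellTiter-Glo luminescence, normalised to DMSO and no-cell wells; concentration-response curves classed.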
ATXN2 expr inh – Primary qHTS for Inhibitors of ATXN expression. Potency, µM (series often up to 57 µM), inactives show at the highest dose activity change, negative = inhibition, hits mostly inhibitors. hit rate 0.72% among 360,000. HEK-293 ATXN2-luciferase reporter, luminescence, 24 h; also: % is scaled to controls: 0 for no effect and ±100 for the full control effect; nearly all actives have a fitted effect of over 55% in size
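qHTS (up to 57 uM final) was run with 24 h compound exposure of reporter cells at 37 °C. Each well was multiplexed: SteadyGlo luminescence measured ATXN2-luciferase expression after a fluorogenic Gly-Phe-AFC viability readout (25 uM final).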
HepG2 viability – qHTS for Inhibitors of TGF-b: Cytotox Counterscreen | HepG2 CAGA-GFP viability, ATP luminescence, 18 h | Potency, µM (doses to about 46.1 µM), for inactives: at the highest dose activity change, negative = cytotoxicity, usual class: cytotoxic | hit rate 0.76% among 410,000 | AID 588856, 2011
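HepG2 CAGA-GFP cells (1000/well, DMEM with 1% FBS) received compound, then TGF-beta at 500 pg/mL final, and were incubated 18 hours at 37 degrees C. Viability was read by CellTiter-Glo luminescence. Media-only wells were set as complete cell-killing and DMSO as no toxicity.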
HT1080-NT tox – qHTS for induction of synthetic lethality in tumor cells producing 2HG: qHTS for the HT-1080-NT fibrosarcoma cell line; hit rate 1.6% among 360,000; Potency, µM (highest dose often 46.1 µM), inactives show top-dose activity, negative = less viability, actives largely listed as cytotoxic; HT-1080-NT fibrosarcoma viability, CellTiter-Glo ATP luminescence, 48 h;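 also: NT is the 2HG producing partner of a matched IDH1 knockdown line; 0% = DMSO-treated cells and -100% = media-only wells without cells; nearly all actives have a fitted effect of over 55% in size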
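Fibrosarcoma NT cells, 750 per well in 5% FBS RPMI, were exposed to compound for 48 hours. Viability: CellTiter-Glo luminescence.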
S2 tox – Viability Counterscreen for Primary qHTS for Inhibitors of ATXN expression; Potency, µM (titrated, usually from 56.7 µM), most hits filed as cytotoxic; hit rate 0.49% among 400,000; S2 cells (HEK-293 line with an ATXN2-luciferase reporter) viability, CellTiter-Fluor protease fluorescence, 24 h; also: nearly all actives have a fitted effect of over 40% in size
* hit, by the source's call; i = inactive; ? = inconclusive; / = no result given; ! = not active in a repeat. Sampled rows, rich in hits. Any-hit rate of the full collection: about 3.8%. Calls follow the shape of the dose curve; as a rule, active = well fitted curve in the direction sought with a large enough effect; inconclusive = small, poorly fitted or top-dose-only effect, or another doubt; inactive = no such curve, though single readings can be large; an effect the other way counts as inactive or inconclusive. Potency is read from the fitted curve at half-maximal effect.

SMILES	TGFb SMAD3 inh	HT1080 IDH1KD tx	ATXN2 expr inh	HepG2 viability	HT1080-NT tox	S2 tox
Cc1ccccc1Nc1nc(N)nc(CCl)n1	-16%	15µM*	-38%	1%	1.2µM*	?
O=C(NCCN1Cc2ccccc2OC(c2ccccc2F)C1)c1cncs1 (stereo unspecified)	/	/	/	/	/	i
COc1ccc(CCN(C)C(=O)c2cnn(-c3nccc(-c4ccc(C)o4)n3)c2C)cc1OC	/	/	/	/	/	i
BrC(=C\c1ccccc1)/C=N/Nc1ccc2nncn2n1	5%	?	7%	-19%	-8%	i
Cc1ccc(-c2nc(CCN3C(=O)c4ccccc4C3=O)cs2)cc1	41%	10µM*	89%	-16%	?	i
COc1ccccc1-c1nnc(Sc2nc([N+](=O)[O-])nn2C)o1	-4%	4µM*	10µM*	2%	13µM*	/
COc1ccccc1C1CCN(Cc2ccccc2)CC1	0%	-13%	?	-14%	1%	i
O=C(O)Cn1nnc(-c2cccs2)n1	-3%	3%	1%	3.2µM*	2%	i
CC(C)(C)c1ccc(-c2nc(C#N)c(NCCCn3ccnc3)o2)cc1	?	23µM*	11%	-104%	21µM*	i
O=C(Nc1ccc2c(c1)OCO2)c1cc(-c2cccc(O)c2)on1	5%	12µM*	16%	0%	23µM*	i
Cc1cc(-c2ccc(C(C)C)c(S(=O)(=O)N3CCN(c4ccccc4)CC3)c2)on1	-23%	1.8µM*	-28%	-3%	1.5µM*	i
CCN(CC)c1ccc(C=Nc2cccc(S(=O)(=O)N3CCOCC3)c2)c(O)c1	5%	1%	-3%	-3%	5%	?
CCc1cccc(NC(=O)Cn2c(=O)n(CC(=O)NCCc3ccccc3)c(=O)c3ccccc32)c1	3%	/	-21%	-26%	/	i
CCOc1ccccc1CN1CCc2nc(N3CCN(C)CC3)ncc2C1	-3%	/	-8%	-6%	/	i
COc1cccc(CNC(=O)c2sc3ncccc3c2-n2c(C)ccc2C)c1OC	?	/	?	-88%	/	?
COc1ccc(CCNCC(O)Cn2c3ccccc3c3ccccc32)cc1OC (stereo unspecified)	?	23µM*	?	11µM*	-6%	?
CO[C@H]1[C@H](NC(=O)c2cccc(F)c2)c2ccccc2C12CCN(Cc1ccco1)CC2	/	/	/	/	/	i
Cc1ccc(-c2nc(C)c(CCNS(=O)(=O)c3ccc(F)c(C(F)(F)F)c3)s2)cc1	?	/	9%	-89%	/	i
CCCCC[C@H](C)N1C[C@H](COCc2ccccc2)Oc2cc(N3CC[C@@H](N(C)C)C3)ccc2S1(=O)=O	/	16µM*	?	/	21µM*	28µM*
CC(C)Cn1nc(NC(=O)c2cccs2)c2cc3ccccc3nc21	?	-10%	/	-12%	-4%	/
CC(Oc1ccccc1)C(=O)N[C@@H]1C(=O)N2C(C(=O)O)C(C)(C)S[C@H]12 (stereo partly specified)	10%	/	/	16%	/	/
CCC1CN(CCNC(=O)C(C)(C)O)Cc2cc(OC)ccc2O1 (stereo unspecified)	/	/	/	/	/	i
COc1ccc(C2CC(c3ccccc3)Oc3c(C)ccc(C(C)C)c32)cc1 (stereo unspecified)	?	/	/	-6%	/	/
Cc1oc2ccc(O)c(CN3CCCCCC3)c2c1C(=O)Nc1cccc(C(F)(F)F)c1	?	/	/	13µM*	/	/
CCC(CO)Oc1cc(NCc2ccc(Cl)cc2)c2ncn(C(C)C)c2c1 (stereo unspecified)	?	-24%	?	-23%	-22%	?
SMILES	TGFb SMAD3 inh	HT1080 IDH1KD tx	ATXN2 expr inh	HepG2 viability	HT1080-NT tox	S2 tox
CCOC(=O)C1=C[C@@H](C(C)(C)C)N(S(=O)(=O)c2ccc(C)cc2)[C@H]1c1ccc(Cl)c(Cl)c1	?	15µM*	-14%	-28%	15µM*	i
Cc1nc2cc(NS(=O)(=O)c3c(C)c(C)cc(C)c3C)ccc2s1	?	13µM*	-11%	-37%	13µM*	?
Fc1cccc(NC(=S)Nc2ccc(Br)cc2)c1	?	?	15%	-41%	?	i
COc1cc2nccc(Oc3ccc(NC(=O)C4(C(=O)Nc5ccc(F)cc5)CC4)cc3)c2cc1OC	/	/	19µM*	/	/	/
CCO[C@@H]1OC(C(=O)N2CCN(Cc3ccc4c(c3)OCO4)CC2)=C[C@H](C2CCCCC2)[C@H]1CCCO	?	-16%	?	-1%	-16%	18µM*
COc1cc(C(=O)NNC(=O)c2ccc3c(c2)OCCO3)cc(OC)c1OC	8%	-2%	2%	1%	0%	i
Cc1cc(Nc2ccc(Br)cc2)nc(C)n1	-1%	/	23%	-20%	/	i
CCN(CC)c1ccc(/C=N\NC(=O)c2cccc3cc[nH]c23)cc1	-25%	5.2µM*	-5%	-4%	?	/
O=C(C[n+]1cccc(Cl)c1)c1ccc(F)cc1	-7%	/	/	-7%	/	/
COc1ccc(S(=O)(=O)N(C(=O)c2ccncc2)c2ccc3oc4c(c3c2)CCCC4)cc1	11µM*	?	-23%	-59%	-21%	?
Cc1cc(NC(=O)COc2ccccc2)cc(-c2nc3ccccc3o2)c1O	7%	/	-3%	-2%	/	i
Cc1cc(NC(=O)c2ccc(Br)o2)ccc1NC(=O)c1ccco1	15%	?	8%	10µM*	?	i
CCN(CC)C(=O)C1CN2CCc3cc(OC)c(OC)cc3C2CC1OC(C)=O (stereo unspecified)	/	/	4%	/	/	i
Cc1cnc(C)cn1	9%	/	/	-3%	/	/
COc1cc(C2C=C(C(=O)O)Nc3ncnn32)ccc1O (stereo unspecified)	0%	/	1%	1%	/	i
